Measured values as given in paper PMC7862700, “An all-to-all approach to the identification of sequence-specific readers for epigenetic DNA modifications on cytosine”.

Assays:
Assay in all cases: DAPPL (digital affinity profiling via proximity ligation, sequencing); 10 mM Tris-HCl pH 7.5, 50 mM NaCl, 1 mM DTT, 4% glycerol, room temperature, 30 min; GST-TFs on glutathione beads, 16-mer random dsDNA library, 0.1% formaldehyde crosslink after washing; high values mean tight binding
FLI1 = target: T1, FLI1 (Homo sapiens, UniProt Q01543 1-452); conditions: protein: recombinant; tags: N-terminal GST; dsDNA, one strand shown
T1 sequence: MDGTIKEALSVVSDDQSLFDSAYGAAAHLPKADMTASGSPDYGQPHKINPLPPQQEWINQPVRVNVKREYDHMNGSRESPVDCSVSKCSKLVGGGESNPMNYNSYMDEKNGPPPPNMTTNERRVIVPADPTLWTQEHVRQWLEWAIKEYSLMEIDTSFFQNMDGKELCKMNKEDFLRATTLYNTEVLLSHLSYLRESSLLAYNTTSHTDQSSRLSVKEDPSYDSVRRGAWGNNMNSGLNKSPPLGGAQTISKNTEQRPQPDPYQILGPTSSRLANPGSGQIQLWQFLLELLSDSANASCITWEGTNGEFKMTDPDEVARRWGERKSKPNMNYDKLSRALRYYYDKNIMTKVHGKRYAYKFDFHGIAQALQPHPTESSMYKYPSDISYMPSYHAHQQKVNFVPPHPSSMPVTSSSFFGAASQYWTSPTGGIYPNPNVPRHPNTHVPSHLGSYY
Outline: (§1)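 Pools of DNA-barcoded human transcription factors, expressed in yeast as GST fusions on glutathione beads and combined with a tag-only sample, were incubated with 200 nmole of a 16-mer random double-stranded DNA library. Incubation took 30 min at room temperature in Tris/NaCl/DTT/glycerol buffer and was followed by washing, 0.1% formaldehyde crosslinking, proximity ligation (BsaI/T4 ligase, 1 h, 37 °C), PCR amplification and sequencing on an Illumina NextSeq500. Binding signal is the ratio of a hexamer's read frequency for a factor to its frequency for the tag-only sample.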

ELK1 = target: T2, ELK1 (Homo sapiens, UniProt P19419 1-428); conditions: protein: recombinant; tags: N-terminal GST; dsDNA, one strand shown
T2 sequence: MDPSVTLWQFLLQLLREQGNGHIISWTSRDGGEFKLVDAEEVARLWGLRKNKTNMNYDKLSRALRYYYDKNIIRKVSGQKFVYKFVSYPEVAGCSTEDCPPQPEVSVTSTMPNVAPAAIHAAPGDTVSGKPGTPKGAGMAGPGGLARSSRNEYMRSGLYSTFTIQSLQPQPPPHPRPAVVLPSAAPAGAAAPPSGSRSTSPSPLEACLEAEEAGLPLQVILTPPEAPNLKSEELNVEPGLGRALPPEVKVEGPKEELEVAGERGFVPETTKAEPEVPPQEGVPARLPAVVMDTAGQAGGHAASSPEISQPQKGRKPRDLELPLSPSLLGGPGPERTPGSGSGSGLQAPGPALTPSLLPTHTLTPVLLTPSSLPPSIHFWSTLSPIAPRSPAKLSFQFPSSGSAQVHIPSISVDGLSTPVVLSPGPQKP
Outline: as §1

GABPA = target: T3, GABPA (Homo sapiens, UniProt Q06546 1-454); conditions: protein: recombinant; tags: N-terminal GST; dsDNA, one strand shown
T3 sequence: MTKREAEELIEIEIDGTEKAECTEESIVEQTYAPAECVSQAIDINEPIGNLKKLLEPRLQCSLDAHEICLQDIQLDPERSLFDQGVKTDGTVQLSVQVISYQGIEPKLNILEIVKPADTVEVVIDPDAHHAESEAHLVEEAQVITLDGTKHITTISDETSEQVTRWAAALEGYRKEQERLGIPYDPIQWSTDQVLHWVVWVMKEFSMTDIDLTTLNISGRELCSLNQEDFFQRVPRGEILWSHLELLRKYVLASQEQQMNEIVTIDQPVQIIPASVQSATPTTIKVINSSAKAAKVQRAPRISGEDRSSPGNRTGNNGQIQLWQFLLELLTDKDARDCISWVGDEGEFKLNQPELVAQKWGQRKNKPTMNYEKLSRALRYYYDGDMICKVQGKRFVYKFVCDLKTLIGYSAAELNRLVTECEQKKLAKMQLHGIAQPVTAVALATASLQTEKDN
Outline: as §1

ERG = target: T4, ERG (Homo sapiens, UniProt P11308 1-479); conditions: protein: recombinant; tags: N-terminal GST; dsDNA, one strand shown
T4 sequence: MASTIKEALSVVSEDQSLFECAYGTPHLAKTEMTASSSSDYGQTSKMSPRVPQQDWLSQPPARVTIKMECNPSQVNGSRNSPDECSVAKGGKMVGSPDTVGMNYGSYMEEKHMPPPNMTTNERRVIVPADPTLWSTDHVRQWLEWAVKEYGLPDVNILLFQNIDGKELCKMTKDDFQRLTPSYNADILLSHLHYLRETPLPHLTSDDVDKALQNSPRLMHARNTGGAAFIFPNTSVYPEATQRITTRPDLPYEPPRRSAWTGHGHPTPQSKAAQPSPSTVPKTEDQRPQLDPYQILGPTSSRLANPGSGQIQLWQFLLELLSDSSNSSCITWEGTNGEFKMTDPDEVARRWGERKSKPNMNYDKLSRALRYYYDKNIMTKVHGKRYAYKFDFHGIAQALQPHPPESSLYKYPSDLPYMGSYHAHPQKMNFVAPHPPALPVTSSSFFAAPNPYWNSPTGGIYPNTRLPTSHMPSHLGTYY
Outline: as §1

ELF1 = ELF1 (Homo sapiens, UniProt P32519 1-619); conditions: protein: recombinant; tags: N-terminal GST; dsDNA, one strand shown
Outline: as §1

EHF = target: T5, EHF (Homo sapiens, UniProt Q9NZC4 1-300); conditions: protein: recombinant; tags: N-terminal GST; dsDNA, one strand shown
T5 sequence: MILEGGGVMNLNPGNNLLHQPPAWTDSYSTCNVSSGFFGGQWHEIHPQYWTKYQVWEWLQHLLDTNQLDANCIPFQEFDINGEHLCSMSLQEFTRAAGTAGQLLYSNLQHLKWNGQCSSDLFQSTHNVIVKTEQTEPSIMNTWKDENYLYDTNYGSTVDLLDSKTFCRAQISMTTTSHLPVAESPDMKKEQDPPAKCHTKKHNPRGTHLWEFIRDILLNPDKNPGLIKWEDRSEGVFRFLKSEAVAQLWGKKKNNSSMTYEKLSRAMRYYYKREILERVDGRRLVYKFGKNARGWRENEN
Outline: as §1

SPI1 = SPI1 (Homo sapiens, UniProt P17947 1-270); conditions: protein: recombinant; tags: N-terminal GST; dsDNA, one strand shown
Outline: as §1

SPIB = SPIB (Homo sapiens, UniProt Q01892 1-262); conditions: protein: recombinant; tags: N-terminal GST; dsDNA, one strand shown
Outline: as §1

ELK3 = target: T6, ELK3 (Homo sapiens, UniProt P41970 1-407); conditions: protein: recombinant; tags: N-terminal GST; dsDNA, one strand shown
T6 sequence: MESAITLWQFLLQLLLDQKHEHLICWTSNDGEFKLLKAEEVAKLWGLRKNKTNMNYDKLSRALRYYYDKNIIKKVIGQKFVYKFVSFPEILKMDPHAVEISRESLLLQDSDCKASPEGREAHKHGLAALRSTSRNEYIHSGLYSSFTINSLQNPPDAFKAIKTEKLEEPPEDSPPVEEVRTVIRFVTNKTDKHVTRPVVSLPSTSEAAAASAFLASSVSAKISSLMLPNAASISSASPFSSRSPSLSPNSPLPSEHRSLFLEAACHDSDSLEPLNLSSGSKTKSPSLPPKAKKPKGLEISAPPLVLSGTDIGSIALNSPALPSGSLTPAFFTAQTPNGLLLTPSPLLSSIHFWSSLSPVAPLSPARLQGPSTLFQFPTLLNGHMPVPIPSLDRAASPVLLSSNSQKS
Outline: as §1

FEV = target: T7, FEV (Homo sapiens, UniProt Q99581 1-238); conditions: protein: recombinant; tags: N-terminal GST; dsDNA, one strand shown
T7 sequence: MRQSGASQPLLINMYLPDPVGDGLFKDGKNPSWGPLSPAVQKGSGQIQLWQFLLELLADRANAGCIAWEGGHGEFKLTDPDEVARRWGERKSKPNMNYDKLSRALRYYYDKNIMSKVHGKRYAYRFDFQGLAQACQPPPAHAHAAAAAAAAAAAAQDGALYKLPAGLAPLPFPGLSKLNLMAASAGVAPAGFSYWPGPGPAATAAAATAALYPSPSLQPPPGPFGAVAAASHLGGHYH
Outline: as §1

ETV5 = ETV5 (Homo sapiens, UniProt P41161 1-510); conditions: protein: recombinant; tags: N-terminal GST; dsDNA, one strand shown
Outline: as §1

HSF1 = HSF1 (Homo sapiens, UniProt Q00613 1-529); conditions: protein: recombinant; tags: N-terminal GST; chain copies: 3; dsDNA, one strand shown
Outline: as §1

SPIC = target: T8, SPIC (Homo sapiens, UniProt Q8N5J4 1-248); conditions: protein: recombinant; tags: N-terminal GST; dsDNA, one strand shown
T8 sequence: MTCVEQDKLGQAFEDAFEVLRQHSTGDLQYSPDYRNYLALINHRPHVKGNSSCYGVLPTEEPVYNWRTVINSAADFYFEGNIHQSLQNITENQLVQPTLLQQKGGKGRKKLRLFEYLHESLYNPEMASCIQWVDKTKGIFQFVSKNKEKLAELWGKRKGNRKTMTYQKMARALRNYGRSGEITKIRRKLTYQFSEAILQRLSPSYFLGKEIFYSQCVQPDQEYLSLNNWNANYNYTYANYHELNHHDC
Outline: as §1

ELF4 = ELF4 (Homo sapiens, UniProt Q99607 1-663); conditions: protein: recombinant; tags: N-terminal GST; dsDNA, one strand shown
Outline: as §1

ELK4 = target: T9, ELK4 (Homo sapiens, UniProt P28324-2 1-405); conditions: protein: recombinant; tags: N-terminal GST; dsDNA, one strand shown
T9 sequence: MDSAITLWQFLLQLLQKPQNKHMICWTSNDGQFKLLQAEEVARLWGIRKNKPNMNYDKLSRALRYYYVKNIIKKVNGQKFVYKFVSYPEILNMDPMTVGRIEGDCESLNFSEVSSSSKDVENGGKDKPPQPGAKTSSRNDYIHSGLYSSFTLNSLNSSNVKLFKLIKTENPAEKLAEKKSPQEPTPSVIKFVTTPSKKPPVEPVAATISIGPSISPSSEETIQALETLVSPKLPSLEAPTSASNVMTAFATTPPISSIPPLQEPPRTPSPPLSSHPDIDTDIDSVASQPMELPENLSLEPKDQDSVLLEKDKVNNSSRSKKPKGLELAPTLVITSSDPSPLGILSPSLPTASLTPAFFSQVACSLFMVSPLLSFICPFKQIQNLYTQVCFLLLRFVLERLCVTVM
Outline: as §1

ETV2 = target: T10, ETV2 (Homo sapiens, UniProt O00321 1-342); conditions: protein: recombinant; tags: N-terminal GST; dsDNA, one strand shown
T10 sequence: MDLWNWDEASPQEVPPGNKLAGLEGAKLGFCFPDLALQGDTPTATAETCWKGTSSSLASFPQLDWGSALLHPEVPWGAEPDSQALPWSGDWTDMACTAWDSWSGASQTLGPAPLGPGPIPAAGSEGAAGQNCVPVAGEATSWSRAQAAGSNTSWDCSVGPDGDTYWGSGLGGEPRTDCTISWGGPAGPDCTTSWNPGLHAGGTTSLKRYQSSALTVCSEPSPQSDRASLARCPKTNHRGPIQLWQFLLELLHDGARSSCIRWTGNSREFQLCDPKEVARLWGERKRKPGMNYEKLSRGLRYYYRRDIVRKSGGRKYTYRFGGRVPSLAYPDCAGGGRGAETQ
Outline: as §1

ELF3 = target: T11, ELF3 (Homo sapiens, UniProt P78545 1-371); conditions: protein: recombinant; tags: N-terminal GST; dsDNA, one strand shown
T11 sequence: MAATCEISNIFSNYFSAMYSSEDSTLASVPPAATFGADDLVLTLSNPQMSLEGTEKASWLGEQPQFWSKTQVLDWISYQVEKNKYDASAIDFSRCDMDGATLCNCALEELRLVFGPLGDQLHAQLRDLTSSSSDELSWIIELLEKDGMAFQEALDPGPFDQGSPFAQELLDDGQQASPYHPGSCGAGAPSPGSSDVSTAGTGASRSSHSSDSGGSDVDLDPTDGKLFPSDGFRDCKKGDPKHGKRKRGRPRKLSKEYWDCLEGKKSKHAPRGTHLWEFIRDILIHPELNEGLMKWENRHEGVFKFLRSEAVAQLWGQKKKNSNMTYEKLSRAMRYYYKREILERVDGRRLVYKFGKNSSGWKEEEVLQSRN
Outline: as §1

CRX = CRX (Homo sapiens, UniProt O43186 1-299); conditions: protein: recombinant; tags: N-terminal GST; dsDNA, one strand shown
Outline: as §1

ETV1 = ETV1 (Homo sapiens, UniProt P50549 1-477); conditions: protein: recombinant; tags: N-terminal GST; dsDNA, one strand shown
Outline: as §1

ETV1, sequence (P50549 whole entry): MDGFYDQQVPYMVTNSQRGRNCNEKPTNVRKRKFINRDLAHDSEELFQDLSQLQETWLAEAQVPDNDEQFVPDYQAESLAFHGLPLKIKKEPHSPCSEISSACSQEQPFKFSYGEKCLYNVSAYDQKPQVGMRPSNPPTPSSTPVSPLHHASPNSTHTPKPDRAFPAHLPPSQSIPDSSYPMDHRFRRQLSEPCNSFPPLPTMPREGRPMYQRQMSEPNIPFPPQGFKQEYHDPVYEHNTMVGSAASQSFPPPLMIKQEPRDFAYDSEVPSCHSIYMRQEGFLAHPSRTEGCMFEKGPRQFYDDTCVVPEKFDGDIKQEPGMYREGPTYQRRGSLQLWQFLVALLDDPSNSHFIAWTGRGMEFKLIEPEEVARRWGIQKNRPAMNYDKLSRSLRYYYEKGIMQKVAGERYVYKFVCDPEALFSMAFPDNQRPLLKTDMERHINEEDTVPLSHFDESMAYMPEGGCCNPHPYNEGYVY
CRX, sequence (O43186 whole entry): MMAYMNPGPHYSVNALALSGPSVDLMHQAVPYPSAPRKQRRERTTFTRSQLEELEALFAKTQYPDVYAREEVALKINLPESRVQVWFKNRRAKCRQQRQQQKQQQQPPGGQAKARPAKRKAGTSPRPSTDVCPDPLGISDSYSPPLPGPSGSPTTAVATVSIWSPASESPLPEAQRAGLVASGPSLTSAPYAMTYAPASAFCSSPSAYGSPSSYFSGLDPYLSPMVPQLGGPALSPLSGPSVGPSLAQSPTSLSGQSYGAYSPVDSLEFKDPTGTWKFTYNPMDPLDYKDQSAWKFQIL
ETV5, sequence (P41161 whole entry): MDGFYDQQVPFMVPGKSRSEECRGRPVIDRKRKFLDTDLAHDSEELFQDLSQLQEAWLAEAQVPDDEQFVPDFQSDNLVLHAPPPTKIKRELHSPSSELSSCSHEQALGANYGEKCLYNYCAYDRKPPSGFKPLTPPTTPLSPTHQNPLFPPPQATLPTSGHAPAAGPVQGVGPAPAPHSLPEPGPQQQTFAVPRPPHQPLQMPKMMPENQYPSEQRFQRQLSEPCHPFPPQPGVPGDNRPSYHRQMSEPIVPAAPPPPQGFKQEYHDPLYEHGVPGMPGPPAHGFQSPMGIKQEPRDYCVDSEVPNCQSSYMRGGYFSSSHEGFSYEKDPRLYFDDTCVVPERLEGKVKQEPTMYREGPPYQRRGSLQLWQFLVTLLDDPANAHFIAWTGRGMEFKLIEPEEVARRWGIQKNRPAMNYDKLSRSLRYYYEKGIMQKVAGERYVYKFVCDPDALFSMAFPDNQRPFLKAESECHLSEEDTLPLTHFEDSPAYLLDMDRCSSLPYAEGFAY
SPIB, sequence (Q01892 whole entry): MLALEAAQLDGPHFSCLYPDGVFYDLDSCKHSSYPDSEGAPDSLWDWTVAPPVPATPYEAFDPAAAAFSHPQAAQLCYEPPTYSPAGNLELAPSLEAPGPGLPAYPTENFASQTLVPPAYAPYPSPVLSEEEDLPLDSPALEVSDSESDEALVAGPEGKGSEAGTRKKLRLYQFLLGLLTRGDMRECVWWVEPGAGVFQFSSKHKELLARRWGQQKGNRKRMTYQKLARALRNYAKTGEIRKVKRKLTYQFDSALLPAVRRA
ELF1, sequence (P32519 whole entry): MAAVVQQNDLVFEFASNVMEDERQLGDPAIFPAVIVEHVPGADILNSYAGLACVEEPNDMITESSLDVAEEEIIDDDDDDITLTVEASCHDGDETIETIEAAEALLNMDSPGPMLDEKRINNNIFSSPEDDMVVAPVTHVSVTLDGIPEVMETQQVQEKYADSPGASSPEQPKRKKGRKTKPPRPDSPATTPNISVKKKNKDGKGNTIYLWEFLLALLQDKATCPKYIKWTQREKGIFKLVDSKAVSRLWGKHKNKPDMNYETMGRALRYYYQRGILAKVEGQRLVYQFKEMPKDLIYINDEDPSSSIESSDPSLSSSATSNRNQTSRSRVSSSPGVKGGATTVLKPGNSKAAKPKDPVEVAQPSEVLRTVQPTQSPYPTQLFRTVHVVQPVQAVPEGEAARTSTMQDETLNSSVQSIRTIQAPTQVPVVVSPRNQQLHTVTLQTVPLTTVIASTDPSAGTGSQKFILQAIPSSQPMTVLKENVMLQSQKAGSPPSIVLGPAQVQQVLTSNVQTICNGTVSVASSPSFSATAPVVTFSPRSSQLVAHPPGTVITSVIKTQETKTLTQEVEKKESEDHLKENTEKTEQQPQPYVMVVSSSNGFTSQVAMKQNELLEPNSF
ELF4, sequence (Q99607 whole entry): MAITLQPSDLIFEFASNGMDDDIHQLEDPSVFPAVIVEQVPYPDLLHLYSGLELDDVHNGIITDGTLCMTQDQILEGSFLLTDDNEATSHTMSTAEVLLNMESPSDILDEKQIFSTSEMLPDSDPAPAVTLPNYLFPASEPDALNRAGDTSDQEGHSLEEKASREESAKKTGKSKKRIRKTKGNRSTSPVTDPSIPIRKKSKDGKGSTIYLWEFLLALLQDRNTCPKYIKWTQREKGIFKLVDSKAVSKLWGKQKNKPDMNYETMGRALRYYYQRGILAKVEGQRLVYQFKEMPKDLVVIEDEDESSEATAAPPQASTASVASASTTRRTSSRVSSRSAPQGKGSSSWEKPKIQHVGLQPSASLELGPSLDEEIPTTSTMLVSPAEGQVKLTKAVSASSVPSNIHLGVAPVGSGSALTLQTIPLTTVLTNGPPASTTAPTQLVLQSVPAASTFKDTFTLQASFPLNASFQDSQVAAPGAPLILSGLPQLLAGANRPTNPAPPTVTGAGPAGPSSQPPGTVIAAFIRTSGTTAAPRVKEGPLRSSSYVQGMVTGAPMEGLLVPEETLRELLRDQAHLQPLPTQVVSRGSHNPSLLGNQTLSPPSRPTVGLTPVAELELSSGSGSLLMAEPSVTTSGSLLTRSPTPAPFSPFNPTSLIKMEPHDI
HSF1, sequence (Q00613 whole entry): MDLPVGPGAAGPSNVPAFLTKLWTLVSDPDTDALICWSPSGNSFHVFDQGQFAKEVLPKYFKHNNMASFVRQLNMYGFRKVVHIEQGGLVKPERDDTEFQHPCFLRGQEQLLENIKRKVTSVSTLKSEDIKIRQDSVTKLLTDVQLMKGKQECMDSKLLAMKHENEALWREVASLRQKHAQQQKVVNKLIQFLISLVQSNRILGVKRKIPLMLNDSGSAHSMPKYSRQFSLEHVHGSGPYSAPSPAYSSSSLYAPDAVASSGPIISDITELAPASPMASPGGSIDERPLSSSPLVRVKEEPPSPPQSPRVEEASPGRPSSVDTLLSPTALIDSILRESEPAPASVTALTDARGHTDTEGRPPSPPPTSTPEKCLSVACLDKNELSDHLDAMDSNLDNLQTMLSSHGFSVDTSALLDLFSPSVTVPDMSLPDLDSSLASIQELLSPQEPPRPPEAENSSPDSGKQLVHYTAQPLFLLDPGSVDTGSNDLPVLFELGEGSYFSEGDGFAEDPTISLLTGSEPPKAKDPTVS

Question: What does the source list for CTTACT?
Answer: binding signal (FLI1): 1.38 fold enrichment (6-mer frequency, TF over GST control); binding signal (ELK1): 1.31 fold enrichment (6-mer frequency, TF over GST control); binding signal (GABPA): 1.3 fold enrichment (6-mer frequency, TF over GST control); binding signal (ERG): 1.27 fold enrichment (6-mer frequency, TF over GST control); binding signal (ELF1): 1.29 fold enrichment (6-mer frequency, TF over GST control); binding signal (EHF): 1.34 fold enrichment (6-mer frequency, TF over GST control); binding signal (SPI1): 1.3 fold enrichment (6-mer frequency, TF over GST control); binding signal (SPIB): 1.27 fold enrichment (6-mer frequency, TF over GST control); binding signal (ELK3): 1.34 fold enrichment (6-mer frequency, TF over GST control); binding signal (FEV): 1.17 fold enrichment (6-mer frequency, TF over GST control); binding signal (ETV5): 1.28 fold enrichment (6-mer frequency, TF over GST control); binding signal (HSF1): 1.34 fold enrichment (6-mer frequency, TF over GST control); binding signal (SPIC): 1.1 fold enrichment (6-mer frequency, TF over GST control); binding signal (ELF4): 1.36 fold enrichment (6-mer frequency, TF over GST control); binding signal (ELK4): 1.12 fold enrichment (6-mer frequency, TF over GST control); binding signal (ETV2): 1.39 fold enrichment (6-mer frequency, TF over GST control); binding signal (ELF3): 1.24 fold enrichment (6-mer frequency, TF over GST control); binding signal (CRX): 1.58 fold enrichment (6-mer frequency, TF over GST control); binding signal (ETV1): 1.23 fold enrichment (6-mer frequency, TF over GST control)
